# According to PubChem BioAssay AID652054 (National Center for Advancing Translational Sciences (NCATS), 2013):
# Hit rate of the full screen: of about 360,000 compounds, about 9,100 (2.5%) were called active. Inconclusive results (about 4%) are left out. No stated cut-off is given here; in the data, active means max response below about -50%; inconclusive means no clear call, values can overlap the other calls; inactive means above that. The full list was thinned out, with actives kept by preference.
# Molecular target: D(3) dopamine receptor (Homo sapiens) (UniProt P35462)
# Sequence (P35462 whole entry, looked up): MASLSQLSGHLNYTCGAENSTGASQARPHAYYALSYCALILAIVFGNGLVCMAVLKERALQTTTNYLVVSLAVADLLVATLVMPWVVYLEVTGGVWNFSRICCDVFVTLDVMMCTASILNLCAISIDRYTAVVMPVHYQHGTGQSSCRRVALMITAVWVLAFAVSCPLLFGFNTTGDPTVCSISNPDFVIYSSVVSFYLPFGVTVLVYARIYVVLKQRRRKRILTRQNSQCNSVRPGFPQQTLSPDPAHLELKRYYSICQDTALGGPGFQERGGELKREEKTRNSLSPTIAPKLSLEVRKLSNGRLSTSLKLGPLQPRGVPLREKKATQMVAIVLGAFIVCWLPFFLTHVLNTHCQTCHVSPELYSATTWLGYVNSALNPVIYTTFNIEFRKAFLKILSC
# Assay: qHTS of D3 Dopamine Receptor Antagonist: qHTS
# Conditions: D3R cells, DiscoveRx beta-arrestin luminescence, antagonist mode; hits give low values
# Text: D3 DARs represent a very important target for the treatment of several neuropsychiatric disorders. Indeed, one of the most promising therapeutic applications for the D3 DAR is in the area of addiction and related disorders. […] These findings have been observed with a number of addictive substances including cocaine, amphetamine, nicotine, and alcohol. […] Antagonism of the D3 DAR may also be therapeutic in the treatment of schizophrenia or psychosis. […] Since the D3 DAR is expressed in areas of the CNS associated with the control of mood and emotion, it has been hypothesized that selective antagonism of the D3 DAR may be effective in treating psychosis without inducing the motor side effects typically seen with D2 DAR antagonists.
# This part of the project aims to discover novel antagonist.
# NIH Chemical Genomics Center [NCGC]
# NIH Molecular Libraries Probe Centers Network [MLPCN]
# Assay Submitter (PI): David Sibley, NINDS
# Freshly passaged cells are plated in 1536 well white, solid bottom plates at a density of 1500 cells/well in 3microl of complete media. After an overnight incubation at 37 degrees C in 5% CO2, cells are loaded with 23nl of test compound from the compound library (as well as dopamine controls) using a 1536 pintool and incubated at 37 degrees C for 90 minutes. Two microliters of DiscoveRx reagent is then added to all cells, and they are incubated for an additional 30 - 60 minutes at room temperature. Following incubation, luminescence is measured on a ViewLux CCD-based luminometer reader using a 20 sec exposure time.
# On the % scale 0 is the no-effect control and ±100 the full control effect.
row,SMILES,"max response, negative = inhibition"
1,Cn1cc(C(=O)OCC(=O)N2CCCC2)c2ccccc21,0% (inactive)
2,OC(Cn1c2ccccc2c2ccccc21)C[n+]1ccccc1 (configuration not stated),-9.75% (inactive)
3,O=C1C2CCN(CC2)C1(CO)CO,5.89% (inactive)
4,CSc1ccc(C(=O)C2CCCN(Cc3ccn[nH]3)C2)cc1 (configuration not stated),2.56% (inactive)
5,O=c1[nH]c2ccccc2n1C1CCN(C(c2ccnc3ccccc23)c2nnnn2Cc2ccccc2)CC1 (configuration not stated),9.58% (inactive)
6,CCC(=O)CC(c1ccc([N+](=O)[O-])cc1)c1c(O)c2ccccc2oc1=O (configuration not stated),-88.6% (active)
7,Cc1ccc(Cn2nnnc2CN2CCC(n3nnc4ccccc43)CC2)cc1,-69% (active)
8,O=C(O)C1CSC(c2cccnc2)N1 (configuration not stated),-75.1% (active)
9,CC(C)c1ccc(OCC(=O)N2CCN(C)CC2)c(Br)c1,-52% (active)
10,CCN1CCN(Cc2cc(OC)c3c(c2)OCO3)CC1,2.18% (inactive)
11,Fc1cccc(F)c1CN1CCN(Cc2c(F)cccc2F)CC1,-59.3% (active)
12,c1cc2c(cc1C1OCC3C(c4ccc5c(c4)OCO5)OCC13)OCO2 (configuration not stated),1.57% (inactive)
13,CC(C)c1ccc(O)c(CN2CCN(c3ccccc3)CC2)c1,-71% (active)
14,CC(C)c1ccc(OCC(=O)N2CCCN(C)CC2)cc1,-7.58% (inactive)
15,c1cncc(CNC2=NCCC2)c1,-0.0969% (inactive)
16,CCC1(CC(C)c2ccccc2)C(=O)NC(=O)NC1=O (configuration not stated),6.61% (inactive)
17,c1ccc(N2Cc3ccccc3-n3nncc3C2)nc1,-20.4% (inactive)
18,Cc1ccc(-n2c(-c3ccc([N+](=O)[O-])cc3)nc3ccccc3c2=O)cc1,7.83% (inactive)
19,Cc1cc(C)cc(NC(=S)NC2CC3CCCC(C2)N3Cc2cccs2)c1 (configuration not stated),-81.8% (active)
20,CCOc1cccc(=NC2CCCCC2)c2c(C)[nH]c(C)c12,13.5% (inactive)
21,COc1ccc(N=Cc2c(O)n(C)c(=O)[nH]c2=O)cc1,-8.25% (inactive)

row,SMILES,"max response, negative = inhibition"
1,CC(=O)NCC1=C(c2ccc3ccccc3c2)C[C@@H]2CC[C@H]1N2Cc1ccco1,-16.9% (inactive)
2,Cc1ccc(C2CN(C)CC2C(=O)c2ccc(F)cc2)cc1 (configuration not stated),-102% (active)
3,CC(C)n1c(=O)c(C=Nc2ccc(Br)cc2)c(O)n(Cc2ccco2)c1=O,-0.258% (inactive)
4,COc1ccc(-n2nnnc2C(c2cccc3ccccc23)N2CCC(n3c(=O)[nH]c4ccccc43)CC2)cc1 (configuration not stated),117% (inactive)
5,O=C1NCN(c2ccccc2)C12CCN(C(c1cccs1)c1nnnn1C1CCCCC1)CC2 (configuration not stated),-8.63% (inactive)
6,Fc1ccc(C2N3CCCN23)cc1 (configuration not stated),17.3% (inactive)
7,CC(Cc1ccccc1)NCCC(c1ccccc1)c1ccccc1 (configuration not stated),-75.4% (active)
8,CN(C)CC1Oc2ccccc2OC1(O)c1ccccc1 (configuration not stated),-95.3% (active)
9,COC1=C[C@@H]2[C@@H]3Cc4ccc(OC)c(O)c4[C@]2(CCN3C)CC1=O,2.57% (inactive)
10,C[C@H]1CN([C@@H](C)CO)C(=O)CCCn2nncc2CO[C@H]1CN(C)C(=O)Oc1cccc2ccccc12,27% (inactive)
11,COC(=O)C[C@H]1CC[C@H]2NC[C@@H](O)COC[C@@H]2O1,0.0579% (inactive)
12,Cc1ccsc1C(=O)C1CCCN(Cc2ccc(O)cc2)C1 (configuration not stated),-22.3% (inactive)
13,CCC(=O)OC(Cc1ccccc1)(c1ccccc1)C(C)CN(C)C (configuration not stated),-66% (active)
14,Cc1ccc(P(=S)(c2ccc(C)o2)N2CCOCC2)o1,14% (inactive)
15,COc1ccc(C(=O)C2CCCN(Cc3ccc(C)s3)C2)cc1OC (configuration not stated),1.99% (inactive)
16,CC(=O)N1CN2CN(C(C)=O)CC(C(=O)c3ccc(Br)cc3)(C2)C1,2.09% (inactive)
17,CC(=O)C1(O)CCC2C3CCC4=C(Cl)C(=O)CCC4(C)C3CCC21C (configuration not stated),-13.9% (inactive)
18,Nc1ccc(C(=O)N/N=C2/CN3CCC2CC3)cc1,-6.03% (inactive)
19,CC1(C)Cc2c(C#N)c(N3CCNCC3)nc(-c3ccco3)c2CS1,-15.4% (inactive)
20,C=CCN1C(=O)NC(=O)/C(=C/c2ccc(OCC(=O)Nc3ccc(C)cc3)cc2)C1=O,-2.43% (inactive)
21,C[C@]12CCC3C(CC[C@H]4[C@H](O)[C@H](O)CC[C@]34C)C1CC[C@@H]2O (some centres not stated),2.6% (inactive)

row,SMILES,"max response, negative = inhibition"
1,COC(=O)CN(CCCl)P1(=O)OCCCN1CCCl (configuration not stated),9.55% (inactive)
2,CC(=O)NC(=O)NC(C)Cc1ccccc1 (configuration not stated),0% (inactive)
3,CC(C)Oc1cccc(C(=O)C2CCCN(C3CCOCC3)C2)c1 (configuration not stated),-5.82% (inactive)
4,CCN1CCN(C(=O)Cc2coc3cc(C)cc(C)c23)CC1,-9.21% (inactive)
5,CCOc1ccc(CN(CCCl)CCCl)cc1C(=O)OC,-27.4% (inactive)
6,C[C@]12CC[C@H](O)CC1=C([N+](=O)[O-])CC1C2CC[C@@]2(C)C1CC[C@@H]2O (some centres not stated),10.3% (inactive)
7,Cc1ccc(CN2CCCC(C(=O)c3ccc4c(c3)OCO4)C2)cc1C (configuration not stated),-74.3% (active)
8,CN1CCN(C(=O)COc2ccc(C(C)(C)C)cc2Br)CC1,0% (inactive)
9,Clc1ccc2nc3c(c(-c4ccccc4)c2c1)CNCC3,-1.49% (inactive)
10,CCn1cc(CN2CCCC(C(=O)c3cccc(C(F)(F)F)c3)C2)cn1 (configuration not stated),-84.1% (active)
11,CCC/C(=N\O)c1c[nH]c2ccccc12,-19.7% (inactive)
12,Cc1cc(=O)oc2c(C)c(OCC(=O)N3CCN(Cc4ccc5c(c4)OCO5)CC3)ccc12,0.853% (inactive)
13,Oc1cc2c(cc1CN1CCN(c3ccccc3)CC1)OCO2,-71.5% (active)
14,c1ccc(C(CN2CCCCC2)c2ccccc2)cc1,5.85% (inactive)
15,O=P(OC1=CCCCC1)(c1ccccc1)c1ccccc1,16.2% (inactive)
16,CCOC(=O)[C@]12Cc3ccccc3[C@H]1N(C1CCCCC1)C(=O)c1cc(OC)ccc12,-14.9% (inactive)
17,COc1cc(C(c2c(O)c3ccccc3oc2=O)c2c(C)n(C)n(-c3ccccc3)c2=O)ccc1O (configuration not stated),9.1% (inactive)
18,CN(C)S(=O)(=O)c1cc(C(=O)N2CCC(C(=O)O)(c3ccccc3)CC2)ccc1Cl,-1.23% (inactive)
19,c1cncc(CNCCc2c[nH]c3ccccc23)c1,14.8% (inactive)
20,O=[N+]([O-])c1ccc(C2C3C(c4ccccc4)=NC4(CCCCC4)N32)cc1 (configuration not stated),4.9% (inactive)
